The values that follow come from ChEMBL document CHEMBL3988442, “University of Dundee, Small-Polar-MMV Screening Library” (2021).

For assay [1], the target named is T1, Aspartate--tRNA(Asp/Asn) ligase (Mycobacterium tuberculosis (strain ATCC 25618 / H37Rv)) (UniProt P9WFW3). Also: in the data most compounds retested in dose-response had high values.
T1 sequence (whole entry): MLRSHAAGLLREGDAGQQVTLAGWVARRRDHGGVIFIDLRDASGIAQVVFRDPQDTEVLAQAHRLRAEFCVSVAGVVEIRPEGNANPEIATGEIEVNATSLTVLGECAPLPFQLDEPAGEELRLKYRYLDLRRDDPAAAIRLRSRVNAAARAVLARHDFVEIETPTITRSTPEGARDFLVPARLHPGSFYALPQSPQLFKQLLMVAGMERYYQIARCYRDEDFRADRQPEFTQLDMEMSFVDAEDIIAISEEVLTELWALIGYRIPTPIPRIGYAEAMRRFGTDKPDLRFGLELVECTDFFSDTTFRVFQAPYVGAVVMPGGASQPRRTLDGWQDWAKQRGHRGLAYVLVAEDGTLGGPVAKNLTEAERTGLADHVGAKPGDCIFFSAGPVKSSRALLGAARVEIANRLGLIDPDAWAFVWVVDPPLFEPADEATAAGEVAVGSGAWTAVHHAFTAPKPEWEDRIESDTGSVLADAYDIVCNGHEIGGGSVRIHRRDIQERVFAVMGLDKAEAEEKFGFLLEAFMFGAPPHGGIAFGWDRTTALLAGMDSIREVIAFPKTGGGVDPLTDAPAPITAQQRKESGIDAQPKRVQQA
Kind of assay: Assay for Asp RNA synthetase-1 from Mycobacterium tuberculosis. Set-up: scale not given: direction of the effect not stated beside the values. It counts as functional. Particulars: 30 µM.

In assay [2] the target is Shiga toxin 2 (Escherichia coli O157:H7) (UniProt P09385+P09386). As to the kind of experiment: E. coli 0.157:H7 Shiga Toxin SOP - stx2 screening assay. It counts as functional. Set-up: scale not given: direction of the effect not stated beside the values. Particulars: 30 µM.

On to `CN1CC(=O)N(c2cccnc2)CC12CCN(C(=O)c1cccnc1)C2` (stereo not given), for which the Percent Effect in assay [1] was 4.16%; in assay [2] it was -12%.
For `COc1ccc(CN2CCc3ncnc(OC(C)C)c3CC2)cc1` the same measures were 8.01% and -9.16%.
As for `COc1ccc(OC)c(NC(=O)N2CCCC2c2ccco2)c1` (stereo not given), the results for the Percent Effect in assay [1] and in assay [2] were -4.36% and 0.199%, respectively.
For `Cc1ccc(CN2CCn3c(C(=O)N(C)C)cnc3C2)s1` the same measures were 5.69% and -13.3%.
For the compound `CS(=O)(=O)N[C@@H]1CN(C(=O)c2ccccn2)[C@@H]2CCCO[C@@H]21`, the Percent Effect in assay [1] is -4.14%; in assay [2], 3.94%.
The matching figures for `CCn1ccnc1CN1CCCN(C(=O)c2cccc(C#N)c2)CC1`: 0.189% and -8.53%.
For `COCCN1C[C@@H]2CN(c3ncccn3)C[C@@H]2C1=O` the same measures were 0.324% and -15.3%.
For `Cc1ccc(CN2CC[C@H]3C[C@@H](c4nc(C5CC5)cs4)O[C@@H]3C2)o1` the same measures were 11.7% and -16.4%.
Regarding `COc1ccc(OCCNCCn2cccn2)cc1`, the Percent Effect was 1.29% in assay [1] and -27.4% in assay [2].
Consider `Cc1ccc(-c2csc(N)c2C#N)cc1`, for which the figures for the Percent Effect in assay [1] and in assay [2] were -4.7% and -3.71%, respectively.
On to `COc1ccc(OCc2nc(C(=O)N3CC(O)C3)co2)cc1`, for which the Percent Effect is -0.0558% in assay [1] and -45.4% in assay [2].
With `CNC(=O)CC1CC2(CCN(Cc3nccs3)CC2)c2ccccc21` (stereo not given), the Percent Effect is -1.76% in assay [1] and -4.71% in assay [2].
For `Cc1nn(C)c(C)c1C1CCCN1Cc1nc(C)c2ccccc2n1` (stereo not given) the same measures were 0.742% and 10.8%.
Turning to `Cc1nc(CN(C)C2CCN(Cc3ccc4c(c3)OCCO4)C2)no1` (stereo not given), the Percent Effect was -4.04% in assay [1] and 5.87% in assay [2].
The matching figures for `Cc1cc(=O)n(CC(=O)NCC2CCCO2)c(-c2ccc(F)cc2)n1` (stereo not given): 5.94% and -51.4%.
For `Cc1nc(C2CCCN2CC(=O)N(Cc2ccsc2)C2CC2)no1` (stereo not given) the same measures were 0.787% and 0.717%.
For `O=C(NCC1CCN(Cc2ccsc2)CC1)NC1CC1` the same measures were 4.04% and -10.9%.
For the compound `Cc1ccc(C2C3=C(COC3=O)Nc3[nH]nc(C)c32)cc1C` (stereo not given), the Percent Effect in assay [1] was -4.73%; in assay [2], -11.4%.
For `CN(Cc1ccc(F)cc1)CC1(O)CCN(C(=O)c2ccccc2)C1` (stereo not given) the same measures were 3.23% and -6.1%.
In the case of `CCn1nc(C)c2ncnc(NCC(=O)N3CCOCC3)c21`, the Percent Effect in assay [1] was -3.08%; in assay [2], -16.4%.
For `Cn1ccc(CN2CCC(CO)CC2)cc1=O` the same measures were -0.422% and -5.61%.
In the case of `CC1=N[C@@]2(CC[C@@H]3CN(Cc4ccccc4F)C[C@@H]32)C(=O)N1CC1CC1`, the Percent Effect is -6.8% in assay [1] and -2.95% in assay [2].
For `Cc1ccc(-c2ncc(C(=O)NCCS(N)(=O)=O)s2)c(C)c1` the same measures were 1.7% and 18.5%.
For `COc1c(C2CCCN2C(=O)c2cc(Cl)c[nH]2)c(C)nn1C` (stereo not given) the same measures were 0.802% and -13%.
For `CCc1cnc(N)nc1NCCN1CCCCC1` the same measures were 0.268% and -30.3%.
Regarding `Cc1cnn(CC(C)NCc2csc(-c3ccsc3)n2)c1` (stereo not given), the Percent Effect is -7.44% in assay [1] and -28% in assay [2].
The matching figures for `Cc1noc2ncc(C(=O)N3CCCC3c3ccncc3)cc12` (stereo not given): -7.22% and -37.9%.
Consider `CC(C)Cc1cc(C(=O)N2CCCC(n3cncn3)C2)[nH]n1` (stereo not given), for which the figures for the Percent Effect in assay [1] and in assay [2] were -3.97% and 2.44%, respectively.
Take `Cc1nc(-c2ccsc2)ccc1C(=O)NCCN1CCOCC1`: the Percent Effect is -2.94% in assay [1] and -4.33% in assay [2].
For `Cc1ccc(CC(=O)N2CCOC(c3nc(C)n[nH]3)C2)cn1` (stereo not given) the same measures were 1.92% and 0.301%.
For `Cc1ccc(N2CCCC(NCc3ccncc3)C2)nn1` (stereo not given) the same measures were 0.131% and -14.5%.
The matching figures for `COc1cc(C)nc(N2CCN(C(=O)CCn3cc(C)cn3)CC2)n1`: -3.63% and 12%.
Regarding `COCCN1CCC2(CC1)CC(COC)N(c1ncccn1)C2` (stereo not given), the Percent Effect in assay [1] was 0.446%; in assay [2], -9.07%.
The matching figures for `CS(=O)(=O)N1CCc2c(cccc2NC(=O)CC(F)(F)F)C1`: 5.45% and 2.18%.
For `CCc1nc(C2CCCN2C(=O)c2ccc3c(c2)nc(C)n3C)no1` (stereo not given) the same measures were -0.367% and 2.43%.
As for `Cc1nc(C)n(CC2CCCN(Cc3ccc(C(N)=O)cc3)C2)n1` (stereo not given), the Percent Effect in assay [1] is -5.85%; in assay [2], 20.8%.
On to `CC(C)(O)CN1CCN(C(=O)c2cc(Cl)cc3cccnc23)CC1`, for which the results for the Percent Effect in assay [1] and in assay [2] were -3.59% and -18%, respectively.
On to `Cc1cc(NC(=O)CN(C)C2CCCN(c3cccnn3)C2)n(C)n1` (stereo not given), for which the Percent Effect in assay [1] worked out at 5.7%; in assay [2] it was 30.1%.
Turning to `CC(Cn1cccn1)NC(=O)N1CCN(Cc2cccnc2)CC1` (stereo not given), the figures for the Percent Effect in assay [1] and in assay [2] were 0.625% and -18.1%, respectively.
The matching figures for `c1cnc(NCc2cncc3c2CCN(Cc2cccs2)C3)nc1`: 3.81% and -9.08%.
The matching figures for `N#Cc1cccc(C(=O)N2CCc3ncc(Cn4cccn4)n3CC2)c1`: 3.32% and 9.25%.
With `O=C(Cc1cccs1)N1C[C@@H]2COC[C@]2(COc2cccnc2)C1`, the Percent Effect in assay [1] was -6.32%; in assay [2], -1.18%.
For `COCCO[C@H]1CCN(Cc2cccs2)[C@H]1Cc1cccnc1` the same measures were 0.0141% and 9.31%.
Take `O=C(CN1C=Nc2ccccc2S1(=O)=O)NCCc1cccs1`: the Percent Effect in assay [1] was 0.225%; in assay [2], -2.28%.
For the compound `COC(=O)C1CCN(C(=O)c2ccc(N(C)S(C)(=O)=O)c(C)c2)CC1`, the Percent Effect in assay [1] is -4.11%; in assay [2] it was -5.54%.
For `CC(=O)N1CCC2(CCN(C(=O)c3ccc(Cl)c(C(F)(F)F)c3)CC2)C1` the same measures were 4.41% and 11.4%.
On to `CCCNC(=O)CNc1ccc(C(=O)N2CCCCC2C)cc1C` (stereo not given), for which the results for the Percent Effect in assay [1] and in assay [2] were 3.79% and 10.6%, respectively.
The matching figures for `O=C(c1ccnnc1)N1C[C@@H](OCC2CCCC2)[C@H]2OCCC[C@H]21`: 7.95% and -3.97%.
For `O=C(Nc1ccc(N2CCCC2)nc1)N1CCc2ccccc2C1` the same measures were 2.91% and -147%.
The matching figures for `Cc1nc(C2CCCN(C(=O)c3ccco3)C2)no1` (stereo not given): -1.47% and -1.79%.
